Assay results published in PubChem BioAssay (EPA / NIEHS).
The source made the active and inactive calls. How the source made its calls: active means hit-call score of the fitted dose curve at least 0.9, where 1 is the maximum; inactive means score below 0.9.

Experiment: CCTE_Harrill_HTTr_Viability_MCF7: CCTE's 6-hour Cell Viability Assessment for the High-Throughput Transcriptomics (HTTr) Platform, in MCF-7 cells cultured in DMEM + 10% fetal bovine serum, Harrill Lab (AID 2284010)
Summary of the method: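 Propidium iodide exclusion, imaged by high-content analysis, gauged viability after a six-hour exposure across eight concentrations. Cells were MCF-7 grown in DMEM with 10% fetal bovine serum; fits run in both directions against DMSO.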

Compound | outcome | AC50
CCN(CC)CCNc1ccc(CNC=O)c2sc3ccc(OC)cc3c(=O)c12 | inactive | –
Oc1cc2ccccc2c2ccccc12 | – | 9.92 µM (active)
OC1CCCCC1 | inactive | –
CCCCC(CC)COC(=O)CCCCC(=O)OCc1ccccc1 (centres undefined) | inactive | –
CCCCCCCCCCCCc1ccccc1S(=O)(=O)O | inactive | –
CCCCCCCCCCCCN1CCCC1=O | inactive | –
OC1CCC(C2CCCCC2)CC1 (centres undefined) | inactive | –
COc1cc(CCC(=O)CC(=O)CCc2ccc(O)c(OC)c2)ccc1O | inactive | –
Oc1cccc(O)c1 | inactive | –
CC(O)C(=O)O (centres undefined) | inactive | –
CC(C)(C)c1cccc(C(C)(C)C)c1O | inactive | –
CN1CCN(c2ccccc2/C=C2\SCCN(c3ccc(Cl)c(Cl)c3)C2=O)CC1 | – | 73.7 µM (active)
N#C[C@@H]1CC(F)(F)CN1C(=O)CNC1CC2CCC(C1)N2c1ncccn1 (some centres undefined) | inactive | –
CC1=C(/C=C/C(C)=C/C=C/C(C)=C/C(=O)O)C(C)(C)CCC1 | inactive | –
CCCOC(=O)c1ccc(O)cc1 | inactive | –
CC(C)(C)CC(C)(C)c1ccc(O)c(-n2nc3ccccc3n2)c1 | inactive | –
CC[C@H](C)[C@@H](C(=O)O)n1sc2ccccc2c1=O | inactive | –
c1ccc2cc3c(ccc4ccccc43)cc2c1 | inactive | –
Cc1cc(C)c(O)c(C)c1 | inactive | –
CCCCOCCO | inactive | –
O=C(OCCOCCOC(=O)c1ccccc1)c1ccccc1 | inactive | –
CCCCCCCC(=O)O | inactive | –
C#C[C@]1(O)CC[C@H]2[C@@H]3CCC4=CC(=O)CC[C@@H]4[C@H]3CC[C@@]21C | inactive | –
C[C@@H]1C[C@H]2[C@@H]3CCC4=CC(=O)C=C[C@]4(C)[C@@]3(F)[C@@H](O)C[C@]2(C)[C@@]1(O)C(=O)COP(=O)(O)O | inactive | –
